Measured values published in PubChem BioAssay (Tox21).
Values joined by “and” are separate entries in the source; they are usually repeats but may differ in a detail not shown here. Equal entries are not always repeated. Records with an inconclusive call do not appear. A call without a number means that no potency is given here. A number with no mark means an inactive call. Active and inactive are the calls of the source. Calls come from the whole dose curve; as a rule, active = well fitted cell-killing curve with a large enough effect in the repeat runs; inconclusive = weak or mixed curves, or effect the other way; inactive = flat fitted curve, though single readings scatter.

How the values were obtained:
[1] = cAMP Responsive Elements (CRE) small molecule antagonists, cell-based qHTS assay: qHTS cell viability counter screen (AID 2060913); note: nearly all actives have a fitted effect of over 40% in size
How it was run: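 CRE-bla HEK293T cells were seeded in assay medium with 10% dialyzed FBS, incubated 18 hrs at 37 C, then exposed to compounds plus 0.25 uM final NKH477 for 3 hrs. Viability was read by CellTiter-Glo luminescence after 30 min, in the same wells.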

[2] = cAMP Responsive Elements (CRE) small molecule agonists, cell-based qHTS assay: qHTS cell viability counter screen (AID 2060914);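 note: viability read after 3 h of compound exposure; nearly all actives have a fitted effect of over 50% in size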
How it was run: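 Cells are seeded and incubated 18 h, treated with compounds in DMSO for 3 h, read for the bla reporter, then given CellTiter-Glo; luminescence is measured after 30 min at room temperature.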
Potency is the fitted concentration of half-maximal effect.

| Structure (SMILES) | Potency [1] | Potency [2] | viability change, negative = cytotoxic [1] | activity change, negative = cytotoxicity [2] |
| --- | --- | --- | --- | --- |
| O=C1CC(=O)NC(=O)N1 | inactive | inactive | – | – |
| Nc1ccc([N+](=O)[O-])cc1Cl | inactive | inactive | – | – |
| O=C1C2CC=CCC2C(=O)N1SC(Cl)(Cl)Cl (stereo not drawn) | inactive | inactive | – | – |
| [Cl-].[Cl-].[Hg+2] | 19.2 µM (active) and 8.63 µM (active) | 21.6 µM (active) and 12.2 µM (active) | – | – |
| O=S(=O)(O)F | inactive | inactive | – | – |
| CSC(C)(C)/C=N/O | inactive | inactive | – | – |
| CCCCC(=O)Cl | inactive | inactive | – | – |
| CS(=O)(=O)Cl | inactive | inactive | – | – |
| CCCBr | inactive | inactive | – | – |
| FC(F)(F)c1cccc(C2=CCN(CCc3ccc4ccccc4c3)CC2)c1 | inactive | inactive | – | – |
| CC(C)(C)c1ccc(CSc2cnn(C(C)(C)C)c(=O)c2Cl)cc1 | inactive | inactive | – | – |
| CCC(C)n1c(=O)[nH]c(C)c(Br)c1=O (stereo not drawn) | inactive | inactive | – | – |
| CCOC(=O)c1ccccc1S(=O)(=O)NC(=O)Nc1nc(Cl)cc(OC)n1 | inactive | inactive | – | – |
| [O]=[Cr][O][Cr]=[O] | inactive | inactive | – | – |
| CCC1(CCC(C)C)C(=O)NC(=O)NC1=O | inactive | inactive | – | – |
| O=C(CCN1CC1)OCC(CO)(COC(=O)CCN1CC1)COC(=O)CCN1CC1 | inactive | inactive | – | – |
| CC1(C)[C@H](C(=O)O[C@H](C#N)c2cccc(Oc3ccccc3)c2)[C@@H]1/C=C(\Cl)C(F)(F)F | inactive | inactive | – | – |
| COP(=S)(OC)Oc1c(Cl)cc(C)cc1Cl | inactive | inactive | – | – |
| CNC(=O)Oc1cc(C)cc(C(C)C)c1 | inactive | inactive | – | – |
| CC(=O)c1cc(C(C)(C)C)cc2c1CCC2(C)C | inactive | inactive | – | – |

| Structure (SMILES) | Potency [1] | Potency [2] | viability change, negative = cytotoxic [1] | activity change, negative = cytotoxicity [2] |
| --- | --- | --- | --- | --- |
| CCCSP(=O)(OCC)Oc1ccc(Br)cc1Cl (stereo not drawn) | inactive | inactive | – | – |
| Cc1ccc2nc3sc(=O)sc3nc2c1 | – | – | 10.1% [at 18.9 µM] | -6.15% [at 18.9 µM] |
| CCOP(=S)(OCC)OC(Cl)C(Cl)(Cl)Cl (stereo not drawn) | inactive | inactive | – | – |
| N#CCCO | inactive | inactive | – | – |
| COC(=O)c1ccccc1S(=O)(=O)NC(=O)N(C)c1nc(C)nc(OC)n1 | inactive | inactive | – | – |
| CN1[C@@H]2CC[C@H]1CC(OC(=O)c1cc(Cl)cc(Cl)c1)C2 (stereo partly drawn) | inactive | inactive | – | – |
| N#Cc1cccnc1 | inactive | inactive | – | – |
| NCC(CC(=O)O)c1ccc(Cl)cc1 (stereo not drawn) | – | – | -0.747% [at 0.349 µM] | -9.73% [at 0.349 µM] |
| CC(O)CN1CCN(CC(=O)[O-])CCN(CC(=O)[O-])CCN(CC(=O)[O-])CC1.[Gd+3] (stereo not drawn) | inactive | inactive | – | – |
| C=CC(=O)OCCCCO | inactive | inactive | – | – |
| CCN(CC)CCN1C(=O)CN=C(c2ccccc2F)c2cc(Cl)ccc21 | inactive | inactive | – | – |
| O=C1C=CC(=O)C=C1 | inactive | inactive | – | – |
| CCC(=O)O[C@@H]1C=C2CCC3C(CCC4(C)C3CC[C@@H]4OC(=O)CC)C2CC1 (stereo partly drawn) | inactive | inactive | – | – |
| CC(C)N(Cc1ccccc1)C(=O)C(C)(C)C | inactive | inactive | – | – |
| CCC(C(N)=O)N1CCCC1=O (stereo not drawn) | inactive | inactive | – | – |
| CC1(C)C(C=C(Cl)Cl)C1C(=O)OC(C#N)c1cccc(Oc2ccccc2)c1 (stereo not drawn) | inactive | inactive | – | – |
| CCOP(=S)(OCC)Oc1ncn(-c2ccccc2)n1 | inactive | inactive | – | – |
| CC(c1ccc(O)cc1)(c1ccc(O)cc1)c1ccc(O)cc1 | inactive | inactive | – | – |
| CC(Cl)Cl | inactive | inactive | – | – |
| CCOS(C)(=O)=O | inactive | inactive | – | – |

| Structure (SMILES) | Potency [1] | Potency [2] | viability change, negative = cytotoxic [1] | activity change, negative = cytotoxicity [2] |
| --- | --- | --- | --- | --- |
| ClC1C(Cl)C(Cl)C(Cl)C(Cl)C1Cl (stereo not drawn) | inactive | inactive | – | – |
| CCN[C@H](C)Cc1cccc(C(F)(F)F)c1 | inactive | inactive | – | – |
| CC(C1CC1)C(O)(Cn1cncn1)c1ccc(Cl)cc1 (stereo not drawn) | inactive | inactive | – | – |
| OCC(Br)CBr (stereo not drawn) | inactive | inactive | – | – |
| CCN(CCO)CCO | inactive | inactive | – | – |
| CCCCOC(=O)c1ccccc1N | inactive | inactive | – | – |
| CC(Cc1ccccc1)NCCn1cnc2c1c(=O)n(C)c(=O)n2C (stereo not drawn) | inactive | inactive | – | – |
| C=COCCCl | inactive | inactive | – | – |
| CN(C)C(=O)C(c1ccccc1)c1ccccc1 | inactive | inactive | – | – |
| CCCCS(=O)(=O)Cl | inactive | inactive | – | – |
| SCc1ccccc1 | inactive | inactive | – | – |
| CCC1(c2cccc(O)c2)CCCCN(C)C1 (stereo not drawn) | inactive | inactive | – | – |
| CCSCc1ccccc1OC(=O)NC | inactive | inactive | – | – |
| CC(C)CC(C)Nc1ccc(Nc2ccccc2)cc1 (stereo not drawn) | inactive | inactive | – | – |
| CCOP(=S)(OCC)SCCSCC | inactive | inactive | – | – |
| c1ccc2sc(SNC3CCCCC3)nc2c1 | inactive | inactive | – | – |
| Cc1cccc(C#N)c1 | inactive | inactive | – | – |
| C=CC(C)(CCC=C(C)C)OC(=O)c1ccccc1N (stereo not drawn) | inactive | inactive | – | – |
| CCOCn1c(-c2ccc(Cl)cc2)c(C#N)c(Br)c1C(F)(F)F | inactive | inactive | – | – |
